# This is a sample that favours compounds with a hit; in the whole collection about 1.2% have one here.
# FAS-TE inh – FAS thioesterase domain inhibitors, primary screen, biochemical, fluorescence intensity, uHTS. recombinant FAS-TE, OMFH fluorogenic substrate, fluorescence endpoint. AID 602261, 2012. actives 0.67% (n = 360,000). inhibition, % at 15 µM;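 active means compounds whose normalised, plate-corrected inhibition of enzyme fluorescence in the single-dose primary screen is 50% or more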;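 further: 0% = DMSO with enzyme and 100% = substrate without enzyme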
# PKD1 kinase inh – inhibitors of human PKD1 kinase, biochemical, fluorescence polarization; Serine/threonine-protein kinase D1 (Homo sapiens), Q15139; PKD1 kinase fluorescence polarization assay; inhibition, % (concentration not given with the values); actives 0.056% (n = 200,000); AID 797, 2007; in the data active means inhibition above about 50%
# p97 ATPase inh – inhibitors of human p97 ATPase, primary screen, biochemical | Transitional endoplasmic reticulum ATPase (Homo sapiens), P55072 | recombinant p97 ATPase, Kinase-Glo ATP luminescence, 3 h | inhibition, % at 8 µM | actives 0.42% (n = 220,000); in the data active means inhibition above about 15%;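 further: 0% = DMSO vehicle and 100% = wells lacking enzyme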
# Redox H2O2 prof – compounds producing H2O2 with reducing agent – biochemical, NIH compound library profiling, artefact control for MLSCN library redox annotation, primary screen. DTT-dependent redox cycling H2O2, phenol red/HRP absorbance; 100% = 100 µM peroxide control, 0% = buffer. actives 0.03% (n = 200,000). activation, % at 10 µM;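 active means activation of at least 50% relative to the plate's high and low controls in the primary single-dose screen; inactive means activation below 50%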;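 further: compound incubated with DTT at 0.8 mM final as the reducing agent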
# UBC9 SUMO inh – inhibitors of in vitro SUMOylation cascade, primary screen, biochemical, HTRF, uHTS. SUMO-conjugating enzyme UBC9 (Homo sapiens), P63279. inhibition, % at 35 µM. actives 0.36% (n = 290,000). HTRF SUMOylation assay, SAE1/SAE2 + UBC9. AID 2006, 2009; in the data active means inhibition above about 50%, passing the limit was not always enough; inconclusive means no clear call, values can overlap the other calls
# Furin inh – human furin inhibitors, primary screen, biochemical, fluorescence intensity. purified furin, fluorogenic substrate cleavage. inhibition, % at 20 µM or 30 µM. actives 0.061% (n = 220,000). AID 463115, 2010; in the data active means inhibition above about 25%
# Target sequence (P09958 108-714 limits assumed): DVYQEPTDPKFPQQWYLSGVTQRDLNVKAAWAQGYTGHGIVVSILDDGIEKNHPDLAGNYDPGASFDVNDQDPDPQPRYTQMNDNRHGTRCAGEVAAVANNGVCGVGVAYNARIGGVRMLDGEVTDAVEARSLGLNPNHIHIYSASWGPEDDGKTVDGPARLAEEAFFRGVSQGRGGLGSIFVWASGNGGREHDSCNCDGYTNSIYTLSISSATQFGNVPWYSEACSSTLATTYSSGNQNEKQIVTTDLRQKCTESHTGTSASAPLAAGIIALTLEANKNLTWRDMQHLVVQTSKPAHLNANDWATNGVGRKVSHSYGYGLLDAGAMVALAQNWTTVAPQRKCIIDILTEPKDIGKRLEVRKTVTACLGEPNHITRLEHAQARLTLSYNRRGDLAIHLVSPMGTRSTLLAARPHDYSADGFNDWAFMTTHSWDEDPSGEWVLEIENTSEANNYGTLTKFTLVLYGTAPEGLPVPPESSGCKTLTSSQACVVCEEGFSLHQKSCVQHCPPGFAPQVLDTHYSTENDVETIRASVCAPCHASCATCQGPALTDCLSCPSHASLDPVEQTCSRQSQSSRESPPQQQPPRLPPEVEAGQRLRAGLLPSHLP
# * marks the source's active call; other numbers are inactive results; u = inconclusive; x = no result shown.
SMILES,FAS-TE inh,PKD1 kinase inh,p97 ATPase inh,Redox H2O2 prof,UBC9 SUMO inh,Furin inh
COc1ccc(OC)c(NC(=O)c2ccccc2N(Cc2ccccc2)S(C)(=O)=O)c1,2,4,3,-1,-9,-12
O=C(N/N=C/c1ccc(-c2ccc(Cl)c(C(=O)O)c2)o1)c1cc2c(ccc3ccccc32)o1,18,x,5,x,51*,-12
COCCOc1ccc(C(F)(F)F)cc1NC(=O)COC(=O)c1ccc(N2CCCC2=O)cc1,1,x,x,x,x,x
CCCCN1C(=O)Cc2c1nc(N)c1c(N)nc(N(CCC)CCC)c(C#N)c21,-8,-16,-1,0,94*,-29
COc1ccc(CC(=O)Nc2ccc(OC)nc2)cc1,-11,2,6,-2,1,-16
CNc1ccc(Br)cc(C(=O)/C=C/c2ccc3c(c2)OCO3)c1=O,0,4,15*,-4,23,-8
O=C(CCC1CCN(Cc2ccc(Cl)cc2)CC1)NC1CC1,-2,x,x,x,-5,x
COc1ccc(Cc2c(C(C)(C)C)nc3ccc(Cl)cn23)c(C)c1,20,x,x,x,x,x
Nc1ccc2nc(-c3ccccc3)sc2c1,-2,-2,-14,0,57*,-30
C=C(C)CN(CC)c1nc(N)c2c(N)nc3c(c2c1C#N)CC(=O)N3C12CC3CC(CC(C3)C1)C2,0,5,3,1,62*,-18
O=C(Nc1ccc(Oc2ccc(Cl)cc2)c(Cl)c1)c1cc(I)cc(I)c1O,40,x,x,x,59*,x
Cc1cc(N2CCN(C(c3ccccc3)c3ccccc3)CC2)n2ncnc2n1,54*,16,8,-1,1,-22
CN(C)c1ccc(NC(=O)c2sc(SCC(=O)Nc3ccc(Br)cc3)nc2N)cc1,-12,-1,2,2,55*,-20
CC(=O)Nc1ccc(-c2cc(NC(C)=O)n(-c3ccccc3)n2)cc1,-2,-4,8,2,9,-5
O=C(CCl)N1CCCC1c1ccc2c(c1)OCCO2 (configuration not stated),0,x,x,x,9,x
CCOC(=O)NC(=O)CSc1nnnn1-c1ccccc1,-3,-16,1,-4,0,38*
O=C(NCCCN1CCN(CCCNC(=O)c2cccc([N+](=O)[O-])c2)CC1)c1cccc([N+](=O)[O-])c1,-5,-4,0,0,6,-6
Cc1cccc(N2C(=O)N3[C@H](c4ccc(Cl)cc4)[C@@H]4C(=O)N(C5CCCCC5)C(=O)[C@@H]4[C@]3(Cc3ccc(Cl)cc3)C2=O)c1,94*,x,x,x,-5,x
Cc1c(C(c2cccc(Br)c2)c2c(C)n(C)n(-c3ccccc3)c2=O)c(=O)n(-c2ccccc2)n1C,-5,x,x,x,0,x
Cc1ccc(S(=O)(=O)N2CCN(C(=O)[C@H](Cc3ccccc3)NC(=O)c3ccco3)CC2)cc1C,6,x,x,x,x,x
CCOCCCn1c(=NC(C)=O)c(C#N)cc2c(=O)n3cccc(C)c3nc21,25,x,2,x,19,-85
O=C(O)CN1C(=O)/C(=C\c2cc(Br)ccc2OCc2ccc(Cl)cc2Cl)SC1=S,86*,x,x,x,32,x
CC(=O)Nc1cccc(-c2ccnc3c2CC(C)(C(=O)Nc2cccc(Oc4ccccc4)c2)O3)c1 (configuration not stated),19,x,x,x,x,x
COc1ccc(-c2nc3ccncc3[nH]2)cc1OC,-1,-5,-11,-3,65*,-2
O=C(Oc1ccc[nH]c1=O)c1cccc(Cl)c1,-5,x,1,x,100*,-8
SMILES,FAS-TE inh,PKD1 kinase inh,p97 ATPase inh,Redox H2O2 prof,UBC9 SUMO inh,Furin inh
CCCC(=O)Nc1cccc(Oc2nc(C)cc(C)c2C#N)c1,8,-7,3,3,8,37*
Cc1ccc(NC(=O)CN2C(=O)S/C(=C/c3ccc(-c4cc(C(=O)O)ccc4C)o3)C2=O)cc1C,3,4,1,1,84*,-3
COC(=O)C(C)NC(=O)C1CCCN1C(=O)CNC(=O)OCc1ccccc1 (configuration not stated),-4,x,x,x,18,x
Oc1c(Cl)cc(Cl)cc1/C=N/NC(=S)NC1CC2C=CC1C2 (configuration not stated),38,x,1,x,55*,-7
O=C(Cn1c2ccccc2c(=O)c2cc([N+](=O)[O-])ccc21)Nc1ccccc1Cl,27,-3,0,0,51*,-1
COc1ccccc1N(/N=C1\Sc2ccccc2C1=O)C(C)=O,0,x,15*,x,31,-18
COCCNc1nc(NCCN2CCNC2=O)c2sc(-c3ccccc3)cc2n1,-4,x,x,x,x,x
Cc1ccc(NC(=S)Nc2cccc3cnccc23)c(C)c1,-3,-4,7,0,97*,-18
Cc1ccc(NS(=O)(=O)c2cc([N+](=O)[O-])ccc2NNC(=S)Nc2cccc(Cl)c2)c(C)c1,52*,5,0,4,12,1
Cc1ccc(S(=O)(=O)c2nnn3c2nc(Nc2cccc(C)c2)c2ccccc23)cc1,2,6,2,0,17,-18
O=C(CSc1ccccc1)NNC(=O)c1ccccc1O,-1,x,x,x,7,x
COC(=O)/C=C1/S/C(=N/N=C/c2ccco2)NC1=O,-4,x,6,x,0,-8
O=C(O)c1cccc(S(=O)(=O)Nc2ccc([N+](=O)[O-])cc2O)c1,-3,x,6,x,-2,-10
COc1ccc(-c2c(C(F)(F)F)[nH]n3c(=O)cc(-c4ccccc4)nc23)cc1,21,x,7,x,51*,-25
CCCOc1ccc(C2NC(=O)NC2=O)cc1 (configuration not stated),-4,-9,4,3,-4,27*
Nc1cccc2nsnc12,6,x,6,x,88*,-16
COc1cc(C(C)=O)ccc1OCC(=O)NCc1ccccc1CN1CCCC1,-5,x,x,x,x,x
CSc1nsc(SCc2ccc(F)cc2)n1,17,-2,2,-3,10,-17
Cn1cnc([N+](=O)[O-])c1S(=O)(=O)Oc1ccc(Cl)cc1,52*,x,x,x,x,x
